High-throughput results as filed in PubChem.
CHO-K1 Ca ag: counter-screen for M1 agonists: effect in parental CHO-K1 cells. activation, % at 3 µM. Fluo-8 calcium fluorescence; scaled to maximal ATP response, vehicle zero. 0.48% of 360,000 active; in the data active = activation above about 15%;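 note: untransfected CHO-K1 host cells lacking M1 receptor as counterscreen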
CHRM1 antagonist: antagonists of human M1 muscarinic receptor; P11229; CHO-K1 hM1, Fluo-8 calcium fluorescence, ACh EC80 antagonist; inhibition, % at 3 µM; 1.3% of 360,000 active; AID 588852;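 active = percent inhibition above its own plate's cutoff, namely the mean of that plate's compound wells plus 3 SD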;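 note: peak over basal fluorescence ratio during 140 s after agonist addition; 0% = ACh EC80 plus DMSO and 100% = DMSO alone without agonist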
Target sequence (P11229 whole entry, looked up): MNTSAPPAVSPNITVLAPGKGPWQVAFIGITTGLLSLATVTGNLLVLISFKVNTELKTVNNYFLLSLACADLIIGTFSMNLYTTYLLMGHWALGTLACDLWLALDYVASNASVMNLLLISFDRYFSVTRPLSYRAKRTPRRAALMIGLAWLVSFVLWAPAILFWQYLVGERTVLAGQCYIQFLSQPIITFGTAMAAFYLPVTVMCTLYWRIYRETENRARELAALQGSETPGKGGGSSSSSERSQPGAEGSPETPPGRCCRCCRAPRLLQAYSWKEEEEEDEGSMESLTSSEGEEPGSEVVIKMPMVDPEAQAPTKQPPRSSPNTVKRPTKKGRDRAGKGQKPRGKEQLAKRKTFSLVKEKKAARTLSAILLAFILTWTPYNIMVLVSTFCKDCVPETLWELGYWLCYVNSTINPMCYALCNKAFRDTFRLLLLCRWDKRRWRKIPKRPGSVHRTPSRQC
M1 PAM parental: counter-screen for M1 PAMs: effect in parental CHO-K1 cells | ATP EC20, Fluo-8 calcium fluorescence; 0% at ATP EC20, 100% at ATP max | AID 602247 | 0.02% of 360,000 active | activation, % at 3 µM;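 active = activation above the run cutoff, the mean activation of all test compounds plus 3 SD, cut at about 40% in these data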;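 note: peak over basal fluorescence ratio in a 140 s read after ATP addition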
CHO-K1 Ca antag: counter-screen for M1 antagonists: effect in parental CHO-K1 cells; ATP-induced calcium, Fluo-8 fluorescence; inhibition, % at 3 µM; 0.6% of 360,000 active;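 active = inhibition above a per-plate cutoff, the plate's mean sample inhibition plus 3 SD, cut at about 24% in these data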;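 note: 0% = DMSO plus EC80 ATP and 100% = DMSO alone without ATP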
CHRM1 agonist: agonists of human M1 muscarinic receptor | activation, % at 3 µM | CHO-K1 hM1, Fluo-8 calcium fluorescence, agonist mode; 0% DMSO, 100% acetylcholine EC100 | 0.33% of 360,000 active | AID 588814;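 active = activation above the run's mean compound activation plus 3 SD, cut at about 16% in these data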;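 note: peak over basal fluorescence ratio within a 140 s kinetic read after compound addition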
CHRM1 PAM: positive allosteric modulators of human M1 muscarinic receptor; 0.088% of 360,000 active; CHO-K1 hM1, Fluo-8 calcium fluorescence, ACh EC20; 0% = ACh EC20, 100% = maximal ACh; P11229; AID 588819; activation, % at 3 µM; in the data active = activation above about 19%, passing the limit was not always enough
* hit, by the source's call; . = not tested or not shown. A selection: hits, their analogues and other compounds. The true share with any hit is near 2.4%.

SMILES | CHO-K1 Ca ag | CHRM1 antagonist | M1 PAM parental | CHO-K1 Ca antag | CHRM1 agonist | CHRM1 PAM
COc1ccc(C(=O)NNC(=S)NC(=O)c2cccnc2)cc1 | -0.1 | 10.1 | -4.0 | 4.7 | -5.0 | -3.8
Cc1ccc(-c2onc3ccc(C(=O)O)cc23)cc1 | 18.9* | -1.4 | 7.4 | 2.7 | 9.6 | 2.2
CC(OC(=O)CNC(=O)c1ccc(Cl)cc1)C(=O)NC1CCCCC1C (stereo not drawn) | 0.4 | -6.1 | -21.7 | 25.2* | 7.3 | 13.8
CCOC(=O)N1CCN(C(=O)c2cc(Cl)c(Cl)cc2C(=O)O)CC1 | 0.0 | -7.8 | 21.7 | -18.3 | 31.6* | 4.6
NN=C(c1ccccc1)c1ccccc1 | 0.4 | -7.7 | -9.9 | -0.4 | -3.6 | 11.5
O=C1NC[C@H](CCCCN2C[C@H](Cc3ccccc3)N(CC3CCCCC3)C(=O)C2=O)N(CCC2CCCCC2)C1=O | 0.5 | . | 16.4 | -17.7 | . | .
COc1cc(OC)c(C2=NOC(C(=O)Nc3ccc4c(c3)OCO4)C2)cc1Cl (stereo not drawn) | 17.7* | 5.2 | 2.3 | 0.4 | -2.7 | -1.6
Cc1cc(C)c2c(N)c(C(=O)NN3CC(=O)N(c4ccccc4)CC3=O)sc2n1 | 0.1 | 0.8 | 9.6 | -10.0 | -3.4 | 1.9
Cc1cccc(Nc2nc(N)nc(CCl)n2)c1 | 19.6* | -9.1 | -3.2 | 3.5 | -4.9 | 9.2
CC1(O)c2ccccc2C(=O)N1CCc1ccccc1F (stereo not drawn) | 0.1 | -9.0 | 19.6 | -12.5 | -4.6 | 1.9
O=C(Nc1cccc(Cl)c1N1CCOCC1)c1cccnc1Cl | 21.9* | -2.5 | 7.6 | -0.7 | 4.4 | 11.0
CN(C)N(Cc1ccccc1)C(=O)C(O)(c1ccccc1)c1ccccc1 | 3.2 | 4.7 | 13.0 | -4.0 | -7.5 | -6.5
CC(C)CCNC(=S)Nc1ccc([N+](=O)[O-])cc1 | 12.7 | 17.5 | -11.5 | 28.9* | -2.9 | -15.9
C[C@H]1CN([C@@H](C)CO)C(=O)CCCn2nncc2CO[C@H]1CN(C)S(=O)(=O)c1cccs1 | 0.1 | -14.3 | 5.6 | 1.7 | -3.9 | 7.2
CC(Oc1ccccc1Cl)C(=O)Nc1ccc(S(=O)(=O)N2CCCC2)cc1 (stereo not drawn) | 4.2 | 90.6* | 12.8 | -0.4 | -3.5 | -26.6
O=C(NCc1ccccn1)C1CCCN(S(=O)(=O)c2ccc(Br)cc2)C1 (stereo not drawn) | 0.2 | 7.8 | -9.0 | 23.8* | -5.9 | -8.9
O=C(c1[nH]c(C(F)(F)F)nc1-c1ccccc1)N1CCN(c2ccccc2)CC1 | 0.6 | -19.7 | -0.3 | 9.2 | 2.1 | 0.3
O=C(COc1ccccc1Br)Nc1ccc(S(=O)(=O)N2CCCC2)cc1 | 6.0 | 42.2* | 3.8 | -13.2 | -4.3 | -29.1
O=C(COC(=O)c1nc(Cl)ccc1Cl)NC1CCCCC1 | 0.1 | 11.8 | -4.4 | 1.5 | -4.6 | -9.3
O=C(CN1C(=O)CSc2ccc(S(=O)(=O)N3CCOCC3)cc21)NCCCN1CCCCC1 | 1.1 | 38.0* | 13.2 | -13.9 | -5.9 | -15.0
O=Nc1c(O)n(Cc2cccc(C(F)(F)F)c2)c2ccccc12 | 0.1 | 2.4 | 8.8 | 2.6 | 19.1* | 14.9
CCN=C1SC(C(=O)NCCc2ccccc2)CC(=O)N1CC (stereo not drawn) | 3.9 | 26.0* | 16.7 | 3.0 | -0.8 | -13.6
Clc1ccc(C2=CSC3=NCCN23)cc1Cl | 0.9 | 17.1* | 7.0 | -8.3 | -6.2 | -21.1
O=C(NCC(c1ccco1)N1CCCC1)c1ccc(S(=O)(=O)Nc2ccc(F)cc2)cc1 (stereo not drawn) | 6.4 | 49.6* | 3.1 | -4.3 | -0.7 | -24.9
COCCNC(=O)c1cccc(OC2CCN(Cc3ccc(C(=O)OC)cc3)CC2)c1 | 0.1 | 70.5* | 11.3 | -6.2 | 19.2* | -17.2
SMILES | CHO-K1 Ca ag | CHRM1 antagonist | M1 PAM parental | CHO-K1 Ca antag | CHRM1 agonist | CHRM1 PAM
O=C(CCc1nc2ccccc2c(=O)[nH]1)Nc1nc(-c2cccs2)cs1 | 17.8* | 3.7 | 8.9 | 8.6 | 2.0 | 0.1
O=S1(=O)C=C[C@@H](CO)N1Cc1ccc(Br)cc1 | 0.7 | -24.1 | 4.7 | -18.0 | 0.0 | 1.4
CCNCC(=O)N1c2ccccc2CCc2ccc(NC(=O)OC(C)C)cc21 | 1.5 | -17.8 | 20.3 | -11.8 | -7.9 | 9.4
Cc1cccc(NS(=O)(=O)c2ccc(C(=O)NCC(c3ccccc3)N(C)C)cc2)c1C (stereo not drawn) | 13.9 | 26.6* | -13.9 | -1.2 | 3.9 | -18.6
c1ccc2c(c1)CCN(c1ncnc3c1[nH]c1ccccc13)C2 | 11.4 | 43.3* | 3.5 | 21.5 | 3.0 | -11.1
CCc1ccc(OCc2nnc(SCCN3CCOCC3)n2CC)cc1 | 0.1 | 63.2* | 1.4 | 2.8 | -5.7 | -22.6
Cc1ccc(NC(=S)NC2CCCCC2)cc1S(=O)(=O)N(C)C | 11.0 | 0.9 | 9.3 | -6.0 | -2.6 | -4.9
Clc1ccc(C(CCN2CCCC2)Cc2ccccc2)cc1 (stereo not drawn) | 1.9 | 84.2* | 3.6 | -7.1 | -11.1 | -34.8
COC(=O)C1CCN(c2cc(=O)n(Cc3ccc(F)cc3)c(=O)[nH]2)CC1 | 0.4 | -11.5 | 14.5 | -3.8 | -0.9 | 7.9
O=C1CN(C(=O)c2ccc(Cl)c(S(=O)(=O)N3CCc4ccccc43)c2)c2ccccc2N1 | 10.2 | -8.9 | 18.8 | -11.3 | 3.1 | 6.9
O=C1CCC(c2ccccc2)(C2CCN(Cc3ccccc3)CC2)C(=O)N1 (stereo not drawn) | 0.2 | 98.0* | 7.1 | -3.7 | -6.4 | -24.4
CCOc1cc(N(CC)CC)ccc1/C=C(/C#N)c1nc2ccccc2[nH]1 | 19.3* | 52.2* | -7.8 | 21.3 | 36.0* | -18.9
COc1cccc(CNc2ccc(C)c(Cl)c2)c1 | 16.6* | -11.3 | 5.3 | 0.6 | -11.3 | 6.6
CCN=C1S/C(=C\c2ccc(N3CCOCC3)cc2C)C(=O)N1CC | 0.1 | -4.9 | 15.1 | 1.1 | -1.5 | 2.1
O=C1/C(=C/c2ccc(F)cc2)CCC1C1CCCC1 (stereo not drawn) | -0.4 | -16.4 | -12.2 | 24.0* | -3.2 | 7.0
CCN=C1SC(CC(=O)Nc2ccc(N3CCOCC3)cc2)C(=O)N1CC (stereo not drawn) | 3.8 | 8.4 | 0.4 | 2.1 | -1.3 | -2.2
OC(COC(c1ccccc1)c1ccccc1)CN1CCN(c2cccc(Cl)c2)CC1 (stereo not drawn) | 0.9 | 13.1 | 10.6 | -11.8 | -10.7 | -21.1
CCN(CC)CCNC(=O)c1ccc2c(=O)n(C3CCCC3)c(=S)[nH]c2c1 | 2.9 | 56.6* | 22.7 | -4.6 | -6.9 | -23.9
CC(=O)c1c(C)oc2ccc(N(C(C)=O)S(=O)(=O)c3ccc(F)cc3C)cc12 | 1.1 | -11.7 | 14.7 | -7.5 | -2.9 | 11.4
CCOC(=O)Nc1ccc2c(c1)N(C(=O)N1CCN(C)CC1)c1ccccc1S2 | 0.5 | 97.3* | 13.2 | -1.1 | -5.1 | -23.1
